Growth data for 13 compounds are collected here from PubChem BioAssay (NCI).

The structures appear in SMILES notation. About 83,000 compounds went through this panel and 20% of them were active in at least one assay; those are over-represented in the sample as a whole.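 Plates (96-well) were seeded with cells, treated with compound at one concentration, and incubated for 48 hours before percent growth was determined.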 Active and inactive are the calls of the source. The calls were made as follows: active = growth percent below 10; inactive = the rest.

The assay deals with HOP-62 NSCLC. In words: NCI-60 one-dose screen, 48 h (100 = growth as untreated, 0 = no growth, -100 = all killed). The following applies: 10 µM unless noted.
Regarding `COc1ccc2ncccc2c1Cc1c(OC)ccc2ncccc12`, the growth was 65% (inactive). In the case of `COc1cc(C2CC(C3C(=O)N(C)C(=O)N(C)C3=O)=NN2c2cc(Cl)cc(Cl)c2)cc(OC)c1OC` (stereo not drawn), the growth was 89.7% (inactive). In the case of `Cc1sc2nc(NCc3ccccc3)[nH]c(=O)c2c1C` it was 39.2% (inactive). In the case of `Cc1cc2c(cc1C)[n+](Cc1ccc3ccccc3n1)cn2Cc1ccc2ccccc2n1` it was 4.38% (active); in that of `COc1cc(/C=C2\CN(S(=O)(=O)c3ccc(C)cc3)C/C(=C\c3cc(CN4CCOCC4)c(O)c(OC)c3)C2=O)cc(CN2CCOCC2)c1O`, -16% (active); in that of `O=C1NCCc2c1noc2-c1ccccc1`, 94.9% (inactive). In the case of `C[C@]12CCC(=O)C=C1CC[C@H]1[C@@H]3C[C@@H](O)[C@](O)(C(=O)CO)[C@@]3(C)C[C@H](O)[C@@]12F` it was 101% (inactive); in that of `C/C(=C\CCc1ccsc1)CC/C=C(\C)CCCN1CCSCC1`, 99% (inactive). On to `COC(=O)Nc1ccc2ccc3c(NC(=O)OC)ccc4ccc1c2c43` (tested in a mixture with another compound), for which the growth is 48.5% (inactive). In the case of `O=C(Nc1nc2c(C(F)(F)F)cccc2s1)c1cc(Cl)ccc1O` it was -7.84% (active); in that of `COc1cc(C2=NN(C=O)C(c3cccc(Nc4ccnc5cc(Cl)ccc45)c3)C2)cc(OC)c1OC` (stereo not drawn), 73% (inactive); in that of `COc1cccc(-c2nc(-c3ccc(N)cc3)co2)c1`, 108% (inactive). Turning to `C[C@@H]1[C@H]2[C@H](C=C3[C@@H]4CC[C@H]5Cc6nc7c(nc6C[C@]5(C)[C@H]4C[C@@H](O)[C@@]32C)C[C@@H]2CC[C@H]3C4=C[C@@H]5O[C@@]6(CC[C@](C)(CO)O6)[C@@H](C)[C@@]5(O)[C@@]4(C)[C@H](O)C[C@@H]3[C@@]2(C)C7)O[C@]12CCC(C)(C)O2`, the growth was -24.5% (active).
